MITF inh: MITF inhibitors, primary screen, biochemical, AlphaScreen, human; Microphthalmia-associated transcription factor (Homo sapiens), O75030; AlphaScreen MITF homodimerization, bead proximity signal; inhibition, % at 2.6 µM; 0.91% of 650,000 active; AID 1259374, 2018; in the data active = inhibition above about 50%;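 also: 0% = vehicle wells with protein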
FBW7 act: FBW7 E3 ligase activators, primary screen, biochemical, AlphaScreen, human. F-box/WD repeat-containing protein 7 (Homo sapiens), Q969H0. AlphaScreen FBW7–phospho-cyclin E peptide binding, activator screen. normalized activity (activation), % at 26.1 µM. 0.13% of 650,000 active. AID 1259310, 2017; in the data active = normalized activity above about 1.9%;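 also: purified mutant Fbw7 with reduced substrate affinity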
Target sequence (Q969H0 whole entry, looked up): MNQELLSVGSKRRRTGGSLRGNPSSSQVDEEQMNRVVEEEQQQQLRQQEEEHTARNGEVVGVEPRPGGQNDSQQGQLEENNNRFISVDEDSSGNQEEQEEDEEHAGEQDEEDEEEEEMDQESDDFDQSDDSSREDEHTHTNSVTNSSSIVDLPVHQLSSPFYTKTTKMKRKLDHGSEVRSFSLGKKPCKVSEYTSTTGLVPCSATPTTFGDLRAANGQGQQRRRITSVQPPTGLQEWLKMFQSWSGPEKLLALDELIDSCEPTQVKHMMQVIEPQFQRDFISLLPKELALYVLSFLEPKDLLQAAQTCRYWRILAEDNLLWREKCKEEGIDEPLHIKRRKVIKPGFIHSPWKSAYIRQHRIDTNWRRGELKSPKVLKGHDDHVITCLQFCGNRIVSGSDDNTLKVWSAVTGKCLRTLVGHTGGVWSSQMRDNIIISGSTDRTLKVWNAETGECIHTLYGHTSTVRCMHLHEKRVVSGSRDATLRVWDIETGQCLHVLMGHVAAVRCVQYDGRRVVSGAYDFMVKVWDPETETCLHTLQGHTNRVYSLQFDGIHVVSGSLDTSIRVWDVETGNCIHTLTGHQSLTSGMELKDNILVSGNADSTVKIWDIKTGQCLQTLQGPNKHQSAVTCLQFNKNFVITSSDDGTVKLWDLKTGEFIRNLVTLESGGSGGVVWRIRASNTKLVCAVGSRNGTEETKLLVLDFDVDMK
TEAD-YAP inh: TEAD-YAP interaction inhibition, primary screen, TEAD-YAP interaction inhibitor project, luminescence, HEK-TIYL cells; TEAD-Gal4/YAP UAS-luciferase luminescence; AID 1259422, 2018; inhibition, % at 9.12 µM; 1.4% of 640,000 active; in the data active = inhibition above about 32%;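 also: 0% = median of test compound wells and 100% = reference inhibitor wells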
GPR151 ag: activators of human GPR151, primary screen, cell-based, PathHunter beta-arrestin, luminescence; G-protein coupled receptor 151 (Homo sapiens), Q8TDV0; PathHunter beta-arrestin GPR151 cells; activation, % at 11.2 µM; 1% of 650,000 active; AID 1508602, 2020; in the data active = activation above about 4.9%;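 also: 0% = median of compound wells and 100% = cells with positive control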
The depositor's hits bear a star. In the library only some 3.5% were active in any assay of this set; here they are far more common.

SMILES | MITF inh | FBW7 act | TEAD-YAP inh | GPR151 ag
O=C1NC(=O)N(Cc2ccccc2)C(=O)/C1=C/c1ccc(Br)o1 | 57.7* | -0.7 | 10.8 | -1.1
COc1cc(C(Nc2cccc(C)n2)c2ccc3ccc(C)nc3c2O)cc(OC)c1O (stereo unspecified) | 3.5 | -0.3 | 33.0* | 2.2
NCCSc1nnc(-c2ccc(Br)o2)n1Cc1ccccc1 | 10.8 | -0.2 | -4.9 | 0.3
CCOc1ccc(S(=O)(=O)NCc2cccs2)cc1C(=O)O | -5.0 | 0.5 | -0.4 | -2.4
CCOC(=O)C1CCN(c2nc3ccc(CC)cc3s2)CC1 | -5.0 | 0.9 | 55.5* | -1.3
Cc1cccc(C)c1NC(=O)c1cc2c(=O)n3ccccc3nc2n1C | -8.7 | 0.3 | 36.6* | 0.8
Cc1ccnc(SCC(=O)c2ccc(F)cc2)n1 | 14.0 | 0.0 | -23.1 | 0.1
CCN(CC)CCCNc1nc2ccccc2c2nc(-c3cccnc3)nn12 | 11.7 | 0.2 | 48.7* | -0.4
CC1=NOC(=O)/C1=C\c1ccc(-c2ccc(Cl)c(C(=O)O)c2)o1 | 15.0 | 0.0 | -0.6 | -0.2
CCC(C)NCCOCCOc1ccccc1 (stereo unspecified) | -8.7 | 0.0 | 3.6 | -1.6
CCOc1ccc(NC(=O)c2cccc(OC)c2)c([N+](=O)[O-])c1 | 22.4 | 0.1 | 32.5* | -3.1
COc1ccc(/C=C2/N=C(c3cccc(OC)c3)OC2=O)cc1 | 10.2 | 0.0 | -2.3 | 1.2
CCOC(=O)N1CCN(c2c(NCCCN(CC)c3cccc(C)c3)c(=O)c2=O)CC1 | 68.4* | -0.1 | 5.7 | 0.6
COc1cccc(C(=O)Oc2coc(CSc3nnc(NC(C)=O)s3)cc2=O)c1 | -5.1 | -0.1 | -2.1 | -0.6
C=CCn1c(=NC(=O)c2ccc([N+](=O)[O-])s2)sc2cc(S(C)(=O)=O)ccc21 | 0.3 | 0.2 | -6.8 | 3.3
CCN1C(=O)C2(Cc3cc4ccccc4nc3N3CCCCC32)C(=O)N(CC)C1=S (stereo unspecified) | 7.6 | 0.0 | 4.1 | 0.5
COC(=O)c1ccc2c(c1)C1C=CCC1[C@@H](c1ccc(C(=O)O)cc1)N2 (stereo partly specified) | 65.6* | -1.4 | -2.7 | -0.4
COc1ccc(C(c2ccc3cccnc3c2O)N2CCOCC2)cc1 (stereo unspecified) | 18.3 | -0.5 | 80.0* | -0.8
Cc1csc(NC(=O)CSc2nnc(-c3cccnc3)n2-c2ccccc2C)n1 | -2.1 | 0.0 | 62.1* | 0.7
N#Cc1c(N)c(C#N)c(-c2ccncc2)c2c1CCCC2 | -9.6 | -0.1 | 4.2 | 2.2
COc1ccc(-c2nc(NCc3ccccc3)c3ncn(-c4ccccc4)c3n2)cn1 | -1.0 | -0.1 | 7.7 | -0.8
CCOc1ccc(/C=C/c2c([N+](=O)[O-])c(=O)n(C)c(=O)n2C)cc1 | -4.2 | -0.2 | 12.7 | 1.5
COc1cc(Nc2ncc(C)c(NCc3cccc(C(F)(F)F)c3)n2)cc(OC)c1OC | -5.4 | -0.1 | 53.5* | 1.5
O=C(COc1ccccc1)N/N=C\c1ccc(O)cc1 | 14.5 | 2.1* | 6.8 | -1.3
CCc1c(C(=O)N/N=C/c2ccc(O)cc2O)nnn1-c1nonc1N | -0.2 | 0.1 | 76.3* | -1.8
SMILES | MITF inh | FBW7 act | TEAD-YAP inh | GPR151 ag
CC(C)(C)C(=O)Nc1ccc(-c2nc3ncccc3o2)cc1 | -1.6 | -0.1 | 59.6* | 0.3
O=C(Cn1ncc2ccccc21)Nc1ccc(Br)cn1 | 5.2 | 0.0 | 38.1* | 0.4
COc1ccc(NC(=O)c2ccc(S(=O)(=O)N3CCc4ccccc43)cc2)c2ccccc12 | -2.1 | -0.1 | 60.2* | 1.6
O=C1CCCC2=C1C(c1ccc(F)cc1)Nc1ccc(C(=O)c3ccccc3)cc1N2 (stereo unspecified) | 12.3 | 0.1 | 21.8 | -1.6
COc1ccc(CN2CCN(Cc3ccc4c(c3)OCO4)CC2)cc1C | 37.7 | 0.0 | 3.2 | 0.8
COc1cc(OC)cc(C(=O)N/N=C(\C)CC(=O)NC2CCCCC2)c1 | -3.4 | -0.1 | 60.3* | 0.1
COc1ccc(-c2cnc(NCc3cnc(C)cn3)nc2)cc1 | 9.2 | 0.5 | 45.6* | -1.7
N#Cc1cc2c(nc1SC1CC(=O)N(c3ccccc3)C1=O)CCC2 (stereo unspecified) | -9.0 | -0.2 | 39.0* | 1.1
COc1cc(Cn2c(-c3nonc3N)nc3ccccc32)ccc1C | 2.0 | -0.2 | 51.1* | -0.7
CCN1CCN(CC(O)COCc2ccc3c(c2)OCO3)CC1 (stereo unspecified) | 11.2 | 0.2 | 5.3 | 0.1
CSc1ccc(Cl)c(C(=O)Nc2ccc(Br)cn2)c1 | -6.4 | -0.1 | 35.2* | 1.2
